# Inconclusive results are not listed. Calls of active or inactive are those of the source. Calls come from the whole dose curve; as a rule, active = well fitted inhibition curve with a large enough effect; inconclusive = small, poorly fitted or top-dose-only effect; inactive = flat fitted curve, though single readings scatter.
# Test system: CRL-7250
# Assay: Cytotoxic Profiling of Annotated Libraries Using Quantitative High-Throughput Screening (AID 1296008); note: nearly all actives have a fitted effect of over 60% in size
# Conditions: Five cell lines viability, CellTiter-Glo ATP luminescence, 48-72 h; max response: hits give low values
# Outline: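 Cytotoxicity was measured as CellTiter-Glo ATP luminescence, read after 10 min at room temperature. Compound treatment of the cells lasted 48 or 72 hr at 37 degrees Celsius in a qHTS format.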
# % is set by controls: 0 for no effect and ±100 for the full control effect.
Structure (SMILES),max response,outcome
C=C1CC[C@@]2(OC1)O[C@H]1CC3[C@@H]4CC=C5C[C@H](O[C@H]6OC[C@@H](O)C(O)[C@@H]6O[C@@H]6O[C@@H](C)[C@H](O)[C@@H](O[C@@H]7O[C@H](CO)[C@@H](O)[C@H](O)[C@H]7O)[C@H]6O)C[C@@H](O)[C@]5(C)C4CC[C@]3(C)[C@H]1[C@@H]2C (stereo partly specified),3.7% (inactive),–
Cc1c(C)c(NCC(=O)N(C)C2CCN(Cc3ccc(C(N)=O)cc3)CC2)c(C)c(C)c1N,–,inactive
CC1CCC2(C(=O)O)CCC3(C)C(=CCC4C5(C)CCC(O)C(C)(C(=O)O)C5CCC43C)C2C1(C)O (stereo unspecified),-10.9% (inactive),–
C=C1C[C@]23C[C@H]1CC[C@H]2[C@]1(C)CC[C@H](O)[C@@](C)(C(=O)O)[C@H]1[C@@H]3C(=O)O,-9.09% (inactive),–
COC(=O)C(CC1(OC(=O)C(C)C)c2ccccc2N2C(=O)C(C)(C)N(O)C21)n1cnc2ccccc2c1=O (stereo unspecified),-11.1% (inactive),–
C=C[C@H]1[C@H](O[C@@H]2O[C@H](CO)[C@@H](O)[C@H](OC(=O)/C=C/c3ccc(O)c(OC)c3)[C@H]2O)OC=C2C(=O)OCC[C@]21O,-3.95% (inactive),–

# — PubChem BioAssay (NCATS)
